USP30 inh: human USP30 deubiquitinase inhibition; purified USP30, Ub-rhodamine cleavage fluorescence; inhibition, % at 25 µM; actives 5.3% (n = 47,000); AID 1645860
UCHL1 block: blocks human UCHL1 ubiquitin-rhodamine cleavage; inhibition, % at 20 µM; purified UCHL1, Ub-rhodamine cleavage fluorescence; P09936; AID 1645859; actives 0.2% (n = 47,000)
USP8 inh: blocks human USP8 ubiquitin-rhodamine cleavage; inhibition, % at 20 µM; actives 4.2% (n = 47,000); P40818; purified USP8, Ub-rhodamine cleavage fluorescence, 30 min
USP10 block: human USP10 deubiquitinase inhibition; Q14694; purified USP10, Ub-rhodamine fluorescence, 60 min; inhibition, % at 20 µM; actives 1.1% (n = 47,000); AID 1645856
USP17 block: blocks human USP17 ubiquitin-rhodamine cleavage | A8MUK1 | purified USP17, Ub-rhodamine cleavage fluorescence, 3 h | inhibition, % at 50 µM | actives 6.5% (n = 47,000) | AID 1645855
Target sequence (A8MUK1 whole entry, looked up): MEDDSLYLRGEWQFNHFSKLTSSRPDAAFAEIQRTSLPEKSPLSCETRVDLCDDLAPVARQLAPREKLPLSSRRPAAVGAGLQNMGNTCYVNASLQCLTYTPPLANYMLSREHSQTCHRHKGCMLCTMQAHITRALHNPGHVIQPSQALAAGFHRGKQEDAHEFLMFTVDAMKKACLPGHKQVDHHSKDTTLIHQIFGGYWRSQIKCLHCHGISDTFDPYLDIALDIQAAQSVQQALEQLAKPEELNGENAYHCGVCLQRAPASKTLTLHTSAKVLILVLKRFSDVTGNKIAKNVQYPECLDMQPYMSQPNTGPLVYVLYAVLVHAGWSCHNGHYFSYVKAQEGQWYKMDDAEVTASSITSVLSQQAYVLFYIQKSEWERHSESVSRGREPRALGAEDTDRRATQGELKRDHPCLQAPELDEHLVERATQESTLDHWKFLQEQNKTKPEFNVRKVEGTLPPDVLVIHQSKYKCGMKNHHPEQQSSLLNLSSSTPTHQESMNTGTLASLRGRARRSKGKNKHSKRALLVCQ
USP7 block: human USP7 deubiquitinase inhibition. inhibition, % at 20 µM. purified USP7, Ub-rhodamine cleavage fluorescence. Q93009. actives 0.3% (n = 47,000). AID 1645854
* hit, by the source's call; i = inactive; . = no result shown. The list is not random: actives were taken first. Their share in the collection is about 13%. No stated cut-off is given here; in the data, active means inhibition above about 30%; inactive means the rest.

SMILES	USP30 inh	UCHL1 block	USP8 inh	USP10 block	USP17 block	USP7 block
Cc1nc(SCC(=O)Nc2ccc(S(N)(=O)=O)cc2)c2cnn(-c3ccccc3)c2n1	-73	4	-22	41*	-29	3
CS(=O)(=O)c1cccc(C(=O)Nc2sc3c(c2C(N)=O)CCCC3)c1	15	1	10	20	36*	7
O=C(Nc1ccc(F)cc1)c1cc2ccccc2[nH]c1=O	.	4	12	7	21	11
O=S(=O)(Nc1ccccc1Cc1ccccc1)c1ccc(F)cc1	38*	5	10	20	36*	-7
CCCn1c(NC(=O)Cc2ccc(OC)c(OC)c2)nc2ccccc21	-20	2	64*	-2	10	0
COc1ccc(-c2nc3[nH]c(=O)cc(NC(=O)Cc4ccccc4)n3n2)cc1	-111	1	60*	0	-60	10
COc1ccc2c(CNCCC3=CCCCC3)c(C(=O)O)n(Cc3ccc(F)cc3)c2c1	-24	4	3	10	16	-112
N#Cc1ccccc1Cn1c(=O)n(CCC(=O)NCc2ccc3c(c2)OCO3)c(=O)c2ccccc21	25	3	11	17	20	7
CCOc1ccc(S(=O)(=O)Nc2ccccc2Cc2ccccc2)cc1	15	8	22	20	15	14
Cc1cc(C)c(N(C(=O)CN2C(=O)c3ccccc3S2(=O)=O)C(C(=O)NCC2CCCO2)c2ccc(F)cc2)c(C)c1 (configuration not stated)	13	8	20	4	9	9
CCC1=C(c2ccc(C)cc2)S(=O)(=O)NC1=NCC(=O)NCCC1=CCCCC1	0	3	18	8	-5	5
COc1cccc(OC)c1C(=O)Nc1c(NCc2ccccc2)c2ccccc2oc1=O	17	2	-52	0	30*	-16
CCCCNC(=O)c1ccc2c(=O)n(-c3ccc(C)cc3)c(=O)[nH]c2c1	13	0	1	19	7	9
O=C(/C=C/c1ccc(F)cc1)N1CCCc2ccccc21	16	-2	-4	4	2	-31
Cc1cc(C)n2ncc(C(=O)NCC3CCCO3)c2n1 (configuration not stated)	8	2	13	-1	7	1
O=C(COc1ccc(F)cc1)Nc1cnc(-c2ccc(Cl)cc2)nc1	35*	7	95*	7	74*	4
Cc1ccc(CN2CCCn3nc(C(=O)NCc4ccccc4C)cc3C2=O)cc1	52*	4	14	4	50*	6
CC(C)NC(=O)[C@H](Cc1ccccc1)NC(=O)N1CCn2c1nc1ccccc12	62*	0	-5	-1	33*	-6
CCOc1cc(C2C3=C(CC(c4ccc(C)cc4)CC3=O)Nc3ccccc3N2C(=O)C2CC2)ccc1OCc1ccc(Cl)cc1 (configuration not stated)	9	6	17	6	0	12
O=C(CSc1nnc(-c2ccccc2F)n1CCc1ccccc1)c1c[nH]c2ccccc12	-45	-2	-9	-3	-51	-6
Cc1ccc(S(=O)(=O)N2CCCn3nnc(CN4CCCCC4)c3C2)cc1	0	-4	-213	1	-22	-2
CCCc1nnc(NC(=O)c2cc(-c3ccccc3O)n[nH]2)s1	-4	4	1	54*	8	16
CNc1nc2c(c(=O)n1C)CN(C(=O)Nc1cccc3ccccc13)CC2	-27	28	90*	21	71*	-86
O=C1CC(c2noc(-c3ccccn3)n2)CN1c1cccc(F)c1 (configuration not stated)	32*	0	10	-1	16	0
O=C(c1ccccc1)N1CC[C@@H]2[C@H](C1)CN2C(=O)Nc1cccc(Cl)c1	22	3	14	1	12	-142
SMILES	USP30 inh	UCHL1 block	USP8 inh	USP10 block	USP17 block	USP7 block
CC1CS(=O)(=O)N(c2ccc(S(=O)(=O)Nc3ccccc3Cl)cc2)C1=O (configuration not stated)	6	-2	10	0	9	4
Cc1ccc2[nH]c(=O)c(CN(CC3COCCO3)C(=O)Nc3ccccc3Cl)cc2c1 (configuration not stated)	-1	1	6	0	.	-6
CS(=O)(=O)c1ccc2nc(N(Cc3cccnc3)C(=O)c3ccc4ccccc4c3)sc2c1	52*	6	63*	7	53*	7
O=C(NCc1ccccc1)C(c1ccc(F)cc1)N(C(=O)CCN1CCc2ccccc21)c1ccc2c(c1)OCO2 (configuration not stated)	-301	-11	40*	-3	-42	7
COc1c(C)cnc2c1c(=O)n(CC(=O)NCc1ccc3c(c1)OCO3)c(=O)n2C	36*	0	13	-1	22	4
COc1ccc(-n2ccn3c(CCC(=O)Nc4ccc(F)cc4)nnc3c2=O)cc1	-21	-1	0	0	0	2
CCOc1ccccc1NC(=O)CN1C(=O)c2cccc3cccc1c23	6	-1	68*	26	-9	9
COc1ccccc1NS(=O)(=O)c1ccc(-c2c(C)noc2C)cc1	-10	1	-4	2	-16	-4
CNc1cc(C)nc(C2CN(C(=O)c3ccc(C)n(C)c3=O)CCO2)c1 (configuration not stated)	32*	1	-34	0	8	4
CC(Nc1ccc(Oc2ccccc2)cc1)C(=O)Nc1cccc(C#N)c1 (configuration not stated)	.	10	5	12	37*	7
Cc1ccnc(SCc2cc(=O)c(OC(=O)c3c(F)cccc3Cl)co2)n1	26	6	31*	0	39*	8
COc1ccc(NC(=O)C(C)Oc2ccc(Cl)cc2)cc1S(=O)(=O)N1CCCCC1 (configuration not stated)	12	8	-9	7	5	-10
Cc1ccc(CS(=O)(=O)c2cn(CC(=O)NCCC3=CCCCC3)c3ccccc23)cc1	-13	0	15	6	7	3
Clc1ccc2c(NCc3cccs3)ncnc2c1	22	0	8	2	12	1
CC(=O)N1CCc2cc(CNC(=O)Nc3cc(C)ccc3C)ccc21	67*	2	-1	-2	43*	1
COc1ccc(NC(=O)c2ccco2)cc1NC(=O)c1ccc(F)cc1	-4	0	0	5	-9	2
Cc1ccc(CS(=O)(=O)c2cn(CC(=O)NCc3ccco3)c3ccccc23)cc1	12	0	34*	3	37*	-16
